Assay outcomes: PubChem, National Center for Advancing Translational Sciences (NCATS)
A selection: hits, their analogues and other compounds. The true share with any hit is near 7.4%.
Luciferase inh: Firefly luciferase inhibition profiling of diverse chemical library using quantitative high-throughput screening; Luciferin 4-monooxygenase (Photinus pyralis), P08659; purified P. pyralis luciferase, luminescence, biochemical; Potency, µM (series often up to 115 µM), usual class: inhibitors; 2.5% of 76,000 active; AID 1347043, 2019; also: nearly all actives have a fitted effect of over 65% in size
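Purified P. pyralis luciferase (10nM final) in 50mM Tris acetate pH 7.5, 10mM Mg acetate, 0.01% Tween-20, 0.05% BSA with 10uM D-luciferin and 10uM ATP. Compounds titrated qHTS. Luminescence imaged on CCD.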
SNCA expr inhib: Primary qHTS assay for inhibitors of alpha-synuclein gene (SNCA) expression; HEK-293 SNCA-luciferase knock-in, luminescence, 24 h; Potency, µM (top dose mostly 57.2 µM), without a hit: top-dose activity change, negative = inhibition, hits mostly inhibitors; 0.17% of 140,000 active; AID 1671194, 2021;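 also: plate controls were DMSO cells for no effect and cell-free wells for full effect; nearly all actives have a fitted effect of over 45% in size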
hNpr1 antagonist: Natriuretic polypeptide receptor (hNpr1) antagonism - Primary qHTS. HEK293 hNpr1 GloSensor cGMP, ANP-stimulated luminescence. Potency, µM (doses to about 46.3 µM), inactives show at the highest dose activity change, negative = inhibition, actives largely listed as inhibitors. 1.6% of 76,000 active; calls by dose curve; also: nearly all actives have a fitted effect of over 60% in size
Target sequence (P16066 whole entry, looked up): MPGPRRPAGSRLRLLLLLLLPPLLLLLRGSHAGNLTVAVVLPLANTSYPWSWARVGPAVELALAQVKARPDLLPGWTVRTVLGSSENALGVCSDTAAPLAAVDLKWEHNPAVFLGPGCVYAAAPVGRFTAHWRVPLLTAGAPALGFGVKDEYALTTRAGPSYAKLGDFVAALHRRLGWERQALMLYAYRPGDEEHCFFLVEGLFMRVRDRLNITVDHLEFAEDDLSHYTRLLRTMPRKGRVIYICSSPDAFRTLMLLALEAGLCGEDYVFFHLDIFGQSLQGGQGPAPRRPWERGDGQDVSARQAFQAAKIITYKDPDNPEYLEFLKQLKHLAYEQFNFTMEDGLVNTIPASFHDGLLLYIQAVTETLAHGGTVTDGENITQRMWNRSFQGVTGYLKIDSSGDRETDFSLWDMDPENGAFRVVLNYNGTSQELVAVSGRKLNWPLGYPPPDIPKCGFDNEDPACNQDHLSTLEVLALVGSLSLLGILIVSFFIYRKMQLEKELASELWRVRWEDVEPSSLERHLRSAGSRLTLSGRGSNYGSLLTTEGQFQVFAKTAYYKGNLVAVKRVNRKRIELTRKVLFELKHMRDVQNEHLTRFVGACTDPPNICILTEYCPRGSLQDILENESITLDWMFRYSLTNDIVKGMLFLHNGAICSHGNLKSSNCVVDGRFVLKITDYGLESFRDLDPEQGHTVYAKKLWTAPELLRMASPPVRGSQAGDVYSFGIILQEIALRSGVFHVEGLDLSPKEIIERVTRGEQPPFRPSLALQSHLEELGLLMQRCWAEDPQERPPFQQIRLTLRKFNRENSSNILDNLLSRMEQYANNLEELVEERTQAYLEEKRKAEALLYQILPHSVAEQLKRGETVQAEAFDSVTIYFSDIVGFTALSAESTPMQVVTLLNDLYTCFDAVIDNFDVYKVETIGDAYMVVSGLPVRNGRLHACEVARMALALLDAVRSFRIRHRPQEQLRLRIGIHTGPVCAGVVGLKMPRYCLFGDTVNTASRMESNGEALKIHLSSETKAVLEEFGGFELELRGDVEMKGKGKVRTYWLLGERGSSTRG
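HEK293 cells stably expressing human Npr1 and cGMP GloSensor pGS-40F, loaded 2 h with 2% GloSensor reagent, given compound 30 min at room temperature. Luminescence read before and 20 min after 0.1 nM hNppA.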
NIH3T3 tox: Cytotoxic Profiling in NIH 3T3 Cell Line of Diverse Libraries Using Quantitative High-Throughput Screening | Potency, µM (titrated, usually from 96.7 µM), for inactives: at the top dose activity change, negative = cytotoxicity, usual class: inhibitors | NIH 3T3 viability, CellTiter-Glo ATP luminescence, 48-72 h | AID 1345082, 2018 | 4.3% of 94,000 active; also: nearly all actives have a fitted effect of over 55% in size
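Mouse fibroblast NIH 3T3 cells, 400 per well, received compound via pintool and were incubated for 48 or 72 hr prior to CellTiter-Glo ATP luminescence measurement.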
HEK293 viab: GF-AFC viability counterscreen for inhibitors of alpha-synuclein gene (SNCA) expression | HEK-293-SNCA-luc viability, GF-AFC fluorescence, 24 h | Potency, µM (doses to about 57.1 µM), for inactives: at the highest dose activity change, negative = cytotoxicity, most hits filed as cytotoxic | 0.12% of 150,000 active;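 also: 0% = DMSO-treated cells and -100% = medium-only wells without cells; nearly all actives have a fitted effect of over 30% in size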
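HEK-293-SNCA-luc cells (1500/well) plated 24 h, then exposed 24 h to a dilution series; GF-AFC added 30 min at 37C, fluorescence 405/540 nm; normalised to medium-only and DMSO wells, Hill fit.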
HEK cytotox: Cytotoxic Profiling in HEK 293 Cell Line of Diverse Libraries Using Quantitative High-Throughput Screening; Potency, µM (top dose mostly 115 µM), for inactives: at the highest dose activity change, negative = cytotoxicity, actives largely listed as inhibitors; 6.6% of 94,000 active; HEK 293 viability, ATP luminescence (CellTiter-Glo), 48-72 h; also: nearly all actives have a fitted effect of over 60% in size
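HEK 293 cells at 250 cells/well were exposed to compounds by pintool transfer for 48 or 72 hr at 37 degree Celsius, 5% CO2. Viability was read as ATP-coupled luminescence with CellTiter-Glo after 10 min at room temperature.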
* = called active by the depositor; i = inactive; u = inconclusive; x = no result given; [ ] = dose if it differs, or a comment. Unless noted, calls follow the shape of the dose curve; as a rule, active = well fitted curve in the direction sought with a large enough effect; inconclusive = small, poorly fitted or top-dose-only effect, or another doubt; inactive = no such curve, though single readings can be large; an effect the other way counts as inactive or inconclusive. Unless noted, % is scaled to controls: 0 for no effect and ±100 for the full control effect; potency is read from the fitted curve at half-maximal effect.

SMILES	Luciferase inh	SNCA expr inhib	hNpr1 antagonist	NIH3T3 tox	HEK293 viab	HEK cytotox
Oc1ccccc1CN1CCOC[C@H]1c1ncc(-c2ccccc2)[nH]1	i	-18%[87.6 µM]	-16%[70.6 µM]	100µM*	4%[87.6 µM]	u
COc1ccc(C2Cn3cnc(C(=O)N4CCC(C(=O)Nc5ccc(C)c(C)c5)CC4)c3CO2)cc1 (stereo not given)	i	-13%	-24%	i	-6%	-1%
CCOc1cccc2c1OC[C@@H]1CN(CC)C(=O)CCN(C(=O)COc3ccccc3)[C@H]21	x	x	x	u	x	-25%
N#CC1CCN(C(=O)c2nc(-c3cc(Cl)cc(Cl)c3)c3ccccn23)CC1	i	9%	-4%	u	-20%	25µM*
Cc1nn(-c2ccc(C(F)(F)F)cc2)c(C)c1[C@@H]1C=C[C@@H](NC(=O)CCC(=O)O)C1	u	21%[87.6 µM]	0%[70.6 µM]	u	-4%[87.6 µM]	u
COc1cccc(-c2cnc3n[nH]c(-c4ccccc4)c3n2)c1	i	u	-5%[70.6 µM]	40µM*	0%[87.6 µM]	56µM*
Cn1ccc(NC(=O)C2(C)CCCc3cnc(NCc4ccccc4)nc32)n1 (stereo not given)	i	6%[87.6 µM]	-5%[70.6 µM]	45µM*	-15%[87.6 µM]	u
Fc1ccc(Nc2cnc3ccc(-c4ccccc4)nn23)cc1	i	11%[87.6 µM]	-22%[70.6 µM]	79µM*	-14%[87.6 µM]	100µM*
CCCCCNC(=O)c1cc(-c2ccc(F)cc2)nc2c1cnn2C	x	x	x	-26%	x	u
COc1cccc(N2CCN(c3nc(C(=O)NCc4cccnc4)cs3)CC2)c1	u	u	11µM*	u	-19%	32µM*
COc1cccc(CNC(=O)C2CCCN2C(=O)c2cccc(-c3cccc(OC)c3)c2)c1 (stereo not given)	x	-8%	x	u	u	u
COc1ccc2[nH]c3c(c2c1)CCNC31CCN(C(=O)c2ccc(C)s2)CC1	i	-2%	2%	u	0%[12.5 µM]	11µM*
COc1ccc(-c2nnc3ccc(N(C)Cc4ccccc4)nn23)nc1	i	-23%[87.6 µM]	-7%[70.6 µM]	u	-12%[87.6 µM]	u
CCc1nc2c(c(-c3ccc(OC)cc3)n1)CN([S+](=O)([O-])c1cccc(OC)c1)CC2	x	-7%	x	28µM*	-5%	-31%
COc1cc(OC)cc(C(=O)N2CCN(c3cc(-c4cccs4)[nH]n3)CC2)c1	i	-25%	-17%	u	-15%	u
Cc1ccc(C)c(C(=O)NCCn2ccn3nc(-c4cc(C)ccc4C)cc3c2=O)c1	i	u	-12%	u	-16%	40µM*
O=C(NCCc1ccccc1F)c1ccc2nnc(-c3cccc(C(F)(F)F)c3)n2c1	x	110%	x	35µM*	-10%	u
Cc1ccc(OCc2nc(C3CCN(C(=O)NCc4ccccc4)C3)no2)cc1 (stereo not given)	x	3%	x	u	1%	45µM*
O=c1n(-c2ccc([N+](=O)[O-])cc2)nc2n1CCN(Cc1ccc(OC(F)(F)F)cc1)C2	i	-19%	18µM*	u	-3%	35µM*
COc1cccc(CC(=O)N2CCC3(CC2)OC(=O)N(Cc2csc(C)n2)C3(C)c2ccccc2)c1 (stereo not given)	i	-8%	-10%	7.1µM*	-27%	-40%
COc1ccccc1-c1cccc(C(=O)N2CCC[C@H]2C(=O)N2CCC(c3ccccc3)CC2)c1	x	u	x	u	-2%[12.5 µM]	u
CCn1cc(-c2ccc(Cl)cc2)cc1C(=O)NCC(=O)OC	40µM*	9%	2%	u	4%	-33%
CC1=C[C@@H](CNS(=O)(=O)c2ccc(F)cc2)[C@H](C(C)C)C[C@H]1CC(=O)NCCN(C)C	i	-4%	0%	40µM*	-5%	u
Cc1cc(F)ccc1OC1CN(Cc2ccc(C#N)cc2)C1	i	-18%[87.6 µM]	-16%[70.6 µM]	u	-14%[87.6 µM]	63µM*
COc1ccccc1-c1cc(C(=O)NCc2ccccc2F)c2cnn(C)c2n1	x	x	x	-19%	x	-12%
SMILES	Luciferase inh	SNCA expr inhib	hNpr1 antagonist	NIH3T3 tox	HEK293 viab	HEK cytotox
COc1cccc(CC(=O)N2CCC(C3CCN(C(C)=O)CC3)C2)c1 (stereo not given)	x	-3%	x	-22%	2%	-4%
COc1ccc(-c2cc(N3CCOCC3=O)c3cncn3c2)cc1OC	i	7%[87.6 µM]	1%[70.6 µM]	u	-8%[87.6 µM]	-7%[172 µM]
CN1C[C@H](NCc2cccc(Cl)c2)CCC[C@@H](C(=O)NCc2cc(F)cc(F)c2)CC1=O	i	u	5%	u	-11%	45µM*
CN1Cc2ccccc2NCCC1=O	x	x	x	u	x	-9%
CCOC(=O)C1=CN(CC(=O)Nc2ccc(C)cc2C)S(=O)(=O)N=C1C	i	u	-11%	-26%	-3%	-16%
COc1cc(Nc2nc(-c3ccccc3)no2)cc(OC)c1OC	32µM*	174%	-25%	u	-4%	u
CN1CCC(N2CCC(O)(c3csc(CN4CCc5ccccc5C4)n3)CC2)CC1	i	0%[87.6 µM]	4%[70.6 µM]	56µM*	-18%[87.6 µM]	40µM*
Cc1ccc(NC(=O)Nc2ccccc2)c(=O)n1CC(=O)NCCN1CCCCC1	i	43%	7%	i	7%	9%
CCN1C(=O)CN(C(=O)c2ccsc2)CC12CCOCC2	x	-20%	x	-2%	13%	4%
CC(=O)N1CCN(C(=O)c2ccc3nnc(C4CC4)n3c2)CC1	x	24%[87.6 µM]	x	-7%[138 µM]	-11%[87.6 µM]	2%[172 µM]
CC1=C[C@@H](CNS(=O)(=O)c2ccccc2)[C@H](C(C)C)C[C@H]1CC(=O)NCCN(C)C	i	-17%	-1%	u	-1%	u
CC1=C[C@@H](CNS(=O)(=O)c2ccccc2)[C@H](C(C)C)C[C@H]1CC(=O)NCc1ccccn1	i	12%	-2%	u	5%	-25%
O=C(c1cccnc1)N1CCC2(CC1)CC(CCOc1ccncc1)CCO2 (stereo not given)	x	4%	x	-29%	4%	u
COc1ccc(C(=O)N2CCOCC3(CN(Cc4ccc(F)c(Cl)c4)C3)C2)cc1OC	i	-12%	1%	-29%	-21%	u
